Results filed as inconclusive are left out. Values without a mark were called inactive. Active and inactive are the calls of the source. Calls follow the shape of the dose curve; as a rule, active = well fitted inhibition curve with a large enough effect; inconclusive = small, poorly fitted or top-dose-only effect; inactive = flat fitted curve, though single readings scatter.
experiment: qHTS profiling for inhibitors of Plasmodium falciparum proliferation (AID 504749); also: nearly all actives have a fitted effect of over 60% in size;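 as to activity, negative = inhibition: 0% = DMSO vehicle and full inhibition = artemisinin control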; settings: P. falciparum in erythrocytes, SYBR Green DNA, 72 h; at 12.8 µM (top of the series); parasite line A
Description: NIH National Institute of Allergy and Infectious Diseases [NIAID] NIH Chemical Genomics Center [NCGC] MLPCN Grant: None Assay Provider: Xinzhuan Su, NIAID NCGC Assay Overview: Plasmodium falciparum is a virulent malarial parasite that kills 1-2 million people worldwide each year. Transmitted by mosquitoes, the sporozoite form of the parasite enters the blood stream to infect hepatocytes, where they become merozoites that infect red blood cells (erythrocytes). Within erythrocytes, merozoites begin a […] cycle of growth and division, after which the parasite is released to infect new red blood cells. Gametocytes, which form within erythrocytes as well, circulate in the bloodstream and are ingested by the mosquito, thereby completing the life cycle. To profile malarial isolates for differential chemical responses and to identify inhibitors of malarial growth, an assay that measures P. falciparum growth and replication within erythrocytes was employed. This assay uses a DNA binding fluorescent dye (SYBR Green) to detect parasite DNA following cell lysis. Because mature erythrocytes lack DNA, only Plasmodium-derived DNA is detected.
NCGC Assay Protocol Summary: The SYBR Green viability assay was adapted from a method described previously (Plouffe et al., 2008). For screening 3 ul culture medium was dispensed into 1536 well black clear bottom plates (Aurora Biotechnologies) using a Multidrop Combi (Thermo Fisher Scientific Inc.), 23 nL compounds in DMSO were added by a pin tool (Kalypsys), and 5 ul of erythrocytes infected with P. falciparum (0.3% parasitemia, 2.5% hematocrit final concentration) were added. The plates were incubated at 37 C in a humidified incubator in 5% CO2 for 72 h, and 2 ul lysis buffer (20 mM Tris HCl, 10 mM EDTA, 0.16% saponin, 1.6% triton X, 10X SYBR Green I supplied as 10,000X […] by Invitrogen) was added to each well. The plates were mixed for 25 sec with gentle shaking and incubated overnight at room temperature in the dark. The following morning, fluorescence intensity at 485(14) nm excitation and 535(25) nm emission wavelengths was measured on an EnVision (Perkin Elmer) plate reader. Plate reads were normalized relative to the control inhibitor (0.29 uM artemisinin) and vehicle (DMSO) wells present on each plate and then corrected by an algorithm using vehicle-only control plates at the beginning and end of the compound plate stack.
Potency is read from the fitted curve at half-maximal effect.

Compound | activity, negative = inhibition
Nc1nc2c(c(=O)[nH]1)N(C=O)[C@H](CNc1ccc(C(=O)N[C@@H](CCC(=O)O)C(=O)O)cc1)CN2 | 9.3%
COc1ccc([C@@H]2CNC(=O)C2)cc1OC1CCCC1 | 9.55%

same assay, conditions: P. falciparum in erythrocytes, SYBR Green DNA, 72 h; at 12.8 µM (top of the series); parasite line B

Compound | activity, negative = inhibition
Nc1nc2c(c(=O)[nH]1)N(C=O)[C@H](CNc1ccc(C(=O)N[C@@H](CCC(=O)O)C(=O)O)cc1)CN2 | 7.79%
COc1ccc([C@@H]2CNC(=O)C2)cc1OC1CCCC1 | -3.14%

same assay, conditions: P. falciparum in erythrocytes, SYBR Green DNA, 72 h; at 28.7 µM (top of the series); parasite line A

Compound | activity, negative = inhibition
OCC(O)C(O)C(O)CO (centres undefined) | 4.99%
COc1ccc2c(c1OC)C(=O)OC2[C@H]1c2c(cc3c(c2OC)OCO3)CCN1C (some centres undefined) | 5.64%

same assay, conditions: P. falciparum in erythrocytes, SYBR Green DNA, 72 h; at 28.7 µM (top of the series); parasite line B

Compound | activity, negative = inhibition
OCC(O)C(O)C(O)CO (centres undefined) | 7.38%
COc1ccc2c(c1OC)C(=O)OC2[C@H]1c2c(cc3c(c2OC)OCO3)CCN1C (some centres undefined) | 5.33%

same assay, conditions: P. falciparum in erythrocytes, SYBR Green DNA, 72 h; parasite line A

Compound | Potency
COc1cccc2c1C(=O)c1c(O)c3c(c(O)c1C2=O)C[C@@](O)(C(=O)CO)C[C@@H]3O[C@H]1C[C@H](N)[C@H](OC2CCCCO2)[C@H](C)O1 (some centres undefined) | 3.16 µM (active)
CCCCCCCCCCCC(CC1OC(=O)C1CCCCCC)OC(=O)C(CC(C)C)NC=O (centres undefined) | 0.355 µM (active)
CCC(C(=O)O)C1CCC(C)C(C(C)C(O)C(C)C(=O)C(CC)C2OC3(C=CC(O)[C@@]4(CC[C@](C)(C5CC[C@@](O)(CC)C(C)O5)O4)O3)C(C)CC2C)O1 (some centres undefined) | 1 µM (active)

same assay, conditions: P. falciparum in erythrocytes, SYBR Green DNA, 72 h; parasite line B

Compound | Potency
COc1cccc2c1C(=O)c1c(O)c3c(c(O)c1C2=O)C[C@@](O)(C(=O)CO)C[C@@H]3O[C@H]1C[C@H](N)[C@H](OC2CCCCO2)[C@H](C)O1 (some centres undefined) | 4.47 µM (active)
CCCCCCCCCCCC(CC1OC(=O)C1CCCCCC)OC(=O)C(CC(C)C)NC=O (centres undefined) | 0.708 µM (active)
CCC(C(=O)O)C1CCC(C)C(C(C)C(O)C(C)C(=O)C(CC)C2OC3(C=CC(O)[C@@]4(CC[C@](C)(C5CC[C@@](O)(CC)C(C)O5)O4)O3)C(C)CC2C)O1 (some centres undefined) | 1.12 µM (active)

Source: PubChem BioAssay (NCATS)
